# From the supplement of paper PMC8728848
# This excerpt belongs to a sample that is enriched for the strongest signals.
# How the values were obtained:
# Assay in all cases: glycan array binding signal (z-score within array); higher = stronger binding
# [1] = test system: Man(a1-6)Man; settings: glycan notation: IUPAC condensed, linker removed
# How it was run: (§1)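 Arrays were curated from the Consortium for Functional Glycomics database, 3228 in total, and kept only where the protein sequence was available. Binding is expressed as a within-array Z-score. This score was averaged across arrays of the same protein sequence at different concentrations or buffers and across linkers, and negative values can be read as non-binding.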
# [2] = test system: Neu5Ac(a2-3)Gal(b1-3)GalNAc(b1-3)Gal(a1-4)Gal(b1-4)Glc; settings: glycan notation: IUPAC condensed, linker removed
# How it was run: as §1
# [3] = test system: Neu5Ac(a2-3)Gal(b1-3)GalNAc(b1-3)Gal(b1-4)GlcNAc; settings: glycan notation: IUPAC condensed, linker removed
# How it was run: as §1
# [4] = test system: Neu5Ac(a2-3)Gal(b1-3)GalNAc(b1-4)[Neu5Ac(a2-3)]Gal(b1-4)Glc; settings: glycan notation: IUPAC condensed, linker removed
# How it was run: as §1
# [5] = test system: Neu5Ac(a2-3)Gal(b1-3)GalNAc(b1-4)[Neu5Ac(a2-8)Neu5Ac(a2-3)]Gal(b1-4)Glc; settings: glycan notation: IUPAC condensed, linker removed
# How it was run: as §1
# [6] = test system: Neu5Ac(a2-3)Gal(b1-3)GalNAc6S; settings: glycan notation: IUPAC condensed, linker removed
# How it was run: as §1
# [7] = test system: Neu5Ac(a2-3)Gal(b1-3)GalNAc; settings: glycan notation: IUPAC condensed, linker removed
# How it was run: as §1
# [8] = test system: Neu5Ac(a2-3)Gal(b1-3)GlcNAc(b1-2)Man(a1-3)[Neu5Ac(a2-3)Gal(b1-3)GlcNAc(b1-2)Man(a1-6)]Man(b1-4)GlcNAc(b1-4)GlcNAc; settings: glycan notation: IUPAC condensed, linker removed; mutation: R125K
# How it was run: as §1
# [9] = test system: Neu5Ac(a2-3)Gal(b1-3)GlcNAc(b1-2)Man(a1-3)[GlcNAc(b1-4)][Neu5Ac(a2-3)Gal(b1-3)GlcNAc(b1-2)Man(a1-6)]Man(b1-4)GlcNAc(b1-4)GlcNAc; settings: glycan notation: IUPAC condensed, linker removed
# How it was run: as §1
# Avaren (Actinomycete K97), sequence (chain, as listed by the source): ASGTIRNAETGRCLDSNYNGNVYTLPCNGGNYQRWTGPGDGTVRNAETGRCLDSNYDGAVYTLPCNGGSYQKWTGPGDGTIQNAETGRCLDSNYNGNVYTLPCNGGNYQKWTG
# C3b (Homo sapiens), P01024, sequence (P01024 23-667): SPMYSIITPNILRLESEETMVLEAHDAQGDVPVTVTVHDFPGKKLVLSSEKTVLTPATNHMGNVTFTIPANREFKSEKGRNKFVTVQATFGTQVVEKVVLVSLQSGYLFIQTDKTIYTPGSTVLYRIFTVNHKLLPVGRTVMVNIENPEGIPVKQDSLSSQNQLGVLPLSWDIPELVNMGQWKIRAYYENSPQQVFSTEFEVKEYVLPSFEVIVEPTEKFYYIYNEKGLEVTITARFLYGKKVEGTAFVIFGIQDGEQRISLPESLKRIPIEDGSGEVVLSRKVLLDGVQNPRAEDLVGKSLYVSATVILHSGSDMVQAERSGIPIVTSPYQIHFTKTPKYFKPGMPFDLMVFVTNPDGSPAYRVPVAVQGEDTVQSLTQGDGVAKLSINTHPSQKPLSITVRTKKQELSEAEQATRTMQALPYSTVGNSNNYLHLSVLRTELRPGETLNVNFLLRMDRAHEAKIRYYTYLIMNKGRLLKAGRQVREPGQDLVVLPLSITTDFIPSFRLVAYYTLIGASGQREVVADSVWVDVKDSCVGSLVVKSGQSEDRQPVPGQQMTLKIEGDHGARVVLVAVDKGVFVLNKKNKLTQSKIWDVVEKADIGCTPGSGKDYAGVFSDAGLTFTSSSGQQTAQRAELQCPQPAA
# wLAT-1A (Homo sapiens), Q01650, sequence (Q01650 whole entry): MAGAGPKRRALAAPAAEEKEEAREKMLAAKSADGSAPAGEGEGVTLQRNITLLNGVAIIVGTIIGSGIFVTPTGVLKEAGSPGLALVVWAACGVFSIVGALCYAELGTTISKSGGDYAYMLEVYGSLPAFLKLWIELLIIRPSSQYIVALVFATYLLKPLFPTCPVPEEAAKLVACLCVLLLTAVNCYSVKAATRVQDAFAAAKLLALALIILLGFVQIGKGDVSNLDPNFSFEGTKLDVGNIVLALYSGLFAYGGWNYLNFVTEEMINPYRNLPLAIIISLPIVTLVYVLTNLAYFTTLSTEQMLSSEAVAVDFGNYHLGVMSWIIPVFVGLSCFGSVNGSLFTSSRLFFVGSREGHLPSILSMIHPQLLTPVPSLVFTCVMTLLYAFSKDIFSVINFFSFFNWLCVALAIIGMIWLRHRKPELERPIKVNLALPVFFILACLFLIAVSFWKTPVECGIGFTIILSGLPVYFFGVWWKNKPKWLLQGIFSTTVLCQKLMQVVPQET
# Neurocan (Homo sapiens), O14594, sequence (O14594 other isoform, or with tags, fused parts or gaps): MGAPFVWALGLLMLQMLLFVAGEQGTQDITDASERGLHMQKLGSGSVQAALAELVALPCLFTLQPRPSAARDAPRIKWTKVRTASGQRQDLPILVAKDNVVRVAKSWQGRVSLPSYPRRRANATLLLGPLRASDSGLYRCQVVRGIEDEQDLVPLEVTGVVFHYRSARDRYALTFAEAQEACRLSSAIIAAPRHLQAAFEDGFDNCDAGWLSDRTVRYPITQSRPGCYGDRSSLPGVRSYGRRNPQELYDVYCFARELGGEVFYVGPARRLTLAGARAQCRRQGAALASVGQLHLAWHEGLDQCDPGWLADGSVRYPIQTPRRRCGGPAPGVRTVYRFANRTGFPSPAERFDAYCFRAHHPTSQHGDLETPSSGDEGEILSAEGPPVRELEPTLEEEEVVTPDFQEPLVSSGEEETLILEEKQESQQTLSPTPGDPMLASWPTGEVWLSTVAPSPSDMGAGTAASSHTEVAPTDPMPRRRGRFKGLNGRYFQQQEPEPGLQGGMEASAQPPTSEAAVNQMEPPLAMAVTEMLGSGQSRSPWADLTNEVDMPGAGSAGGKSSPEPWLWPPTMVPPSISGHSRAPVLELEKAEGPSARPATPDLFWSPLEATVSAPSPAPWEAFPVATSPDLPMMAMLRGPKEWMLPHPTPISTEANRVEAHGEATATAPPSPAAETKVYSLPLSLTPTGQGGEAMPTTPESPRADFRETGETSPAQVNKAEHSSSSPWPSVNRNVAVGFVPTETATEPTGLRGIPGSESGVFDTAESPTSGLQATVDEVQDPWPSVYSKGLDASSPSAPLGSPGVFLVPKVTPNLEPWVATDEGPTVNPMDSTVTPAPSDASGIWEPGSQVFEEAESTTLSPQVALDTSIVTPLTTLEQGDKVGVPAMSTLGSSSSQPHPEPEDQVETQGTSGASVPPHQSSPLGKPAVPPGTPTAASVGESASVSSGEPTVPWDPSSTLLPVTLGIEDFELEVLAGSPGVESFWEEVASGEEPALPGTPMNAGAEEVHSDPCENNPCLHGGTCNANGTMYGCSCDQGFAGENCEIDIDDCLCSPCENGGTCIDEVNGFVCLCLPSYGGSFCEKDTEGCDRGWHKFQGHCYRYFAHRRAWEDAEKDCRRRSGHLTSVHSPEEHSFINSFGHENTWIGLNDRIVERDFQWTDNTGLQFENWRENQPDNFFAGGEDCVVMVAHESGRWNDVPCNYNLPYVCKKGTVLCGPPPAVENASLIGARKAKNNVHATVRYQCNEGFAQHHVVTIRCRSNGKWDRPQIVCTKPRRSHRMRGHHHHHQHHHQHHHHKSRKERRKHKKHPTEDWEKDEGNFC
# Aggrecan (Rattus norvegicus), NP_071526, sequence (chain, as listed by the source): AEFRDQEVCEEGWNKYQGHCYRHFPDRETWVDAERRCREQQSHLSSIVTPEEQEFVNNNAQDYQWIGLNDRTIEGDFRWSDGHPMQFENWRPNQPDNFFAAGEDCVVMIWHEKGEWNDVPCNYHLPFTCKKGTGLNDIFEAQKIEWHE
# 6RG (Lolium perenne), sequence (chain, as listed by the source): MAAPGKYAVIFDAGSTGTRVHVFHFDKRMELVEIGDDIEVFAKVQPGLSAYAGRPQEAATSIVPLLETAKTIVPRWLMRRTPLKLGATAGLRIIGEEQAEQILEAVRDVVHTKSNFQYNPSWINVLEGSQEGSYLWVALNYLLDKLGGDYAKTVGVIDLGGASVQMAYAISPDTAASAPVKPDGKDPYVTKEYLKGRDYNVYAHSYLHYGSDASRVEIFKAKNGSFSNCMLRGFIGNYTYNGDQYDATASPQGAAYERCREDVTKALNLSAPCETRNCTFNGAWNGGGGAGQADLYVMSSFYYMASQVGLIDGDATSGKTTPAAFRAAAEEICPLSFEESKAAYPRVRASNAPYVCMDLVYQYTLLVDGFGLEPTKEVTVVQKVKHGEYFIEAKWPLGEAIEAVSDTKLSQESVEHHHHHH
substance,measurement,setting,value
"wLAT-1A (Homo sapiens), Q01650",glycan array binding signal (z-score),[1],0.732
"Neurocan (Homo sapiens), O14594",glycan array binding signal (z-score),[2],0.009
"Aggrecan (Rattus norvegicus), NP_071526",glycan array binding signal (z-score),[3],-0.071
Avaren (Actinomycete K97),glycan array binding signal (z-score),[4],-0.124
same,glycan array binding signal (z-score),[5],-0.128
6RG (Lolium perenne),glycan array binding signal (z-score),[6],-0.326
"C3b (Homo sapiens), P01024",glycan array binding signal (z-score),[7],-0.754
"Siglec-8 (Homo sapiens), Q9NYZ4",glycan array binding signal (z-score),[7]; mutation: R125K,4.65
same,glycan array binding signal (z-score),[8],1.23
MpAFP RI GFP (Marinomonas primoryensis),glycan array binding signal (z-score),[9],-0.323
